Cycloheximide cs: Cycloheximide Counterscreen for Small Molecule Inhibitors of Shiga Toxin; cell reporter, cycloheximide protein synthesis inhibition counterscreen; max response, %; actives 12% (n = 300,000); AID 2314, 2010; in the data active means max response mostly above about 13%, no sharp cut-off; inactive means mostly below about 14%; further: read at 38.3 µM for the half of the compounds with a filed dose
Pf growth 96h: Primary qHTS for delayed death inhibitors of the malarial parasite plastid, 96 hour incubation | P. falciparum luciferase reporter growth, 96 h | Potency, µM (series often up to 28.7 µM), usual class: inhibitors | actives 6.9% (n = 320,000) | AID 504834, 2011
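Two parasite generations (96 h, 37 C, 5% CO2) of compound exposure in infected erythrocytes (0.05% parasitemia, 2% hematocrit). Luciferase-reporter P. falciparum; decreased luminescence indicates inhibited growth, aimed at apicoplast-acting delayed death.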
SARS PLpro yeast: qHTS of Yeast-based Assay for SARS-CoV PLP; S. cerevisiae expressing SARS-CoV PLpro, growth rescue; Potency, µM (top dose mostly 32.9 µM), hits mostly activators; actives 0.19% (n = 330,000); AID 485353, 2010; calls by dose curve; further: nearly all actives have a fitted effect of over 55% in size
Shiga toxin inh: A qHTS for Small Molecule Inhibitors of Shiga Toxin | inhibition, % at 38.7 µM | Vero cells, Shiga toxin protein synthesis inhibition reporter | actives 9.2% (n = 290,000) | AID 2315, 2010; in the data active means inhibition mostly above about 28%, no sharp cut-off; inactive means mostly below about 43%
Pf growth 48h: Primary qHTS for delayed death inhibitors of the malarial parasite plastid, 48 hour incubation; P. falciparum luciferase growth in erythrocytes, 48 h; Potency, µM (top dose mostly 28.7 µM), most hits filed as inhibitors; actives 5.9% (n = 310,000); AID 504832, 2011
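A one-generation exposure of luciferase-tagged malaria parasites in RPMI 1640/Albumax erythrocyte culture, 37 C and 5% CO2. Inhibition is inferred from decreased luminescence after adding detection reagent.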
NS1 function inh: qHTS Assay for Inhibitors of Influenza NS1 Protein Function. actives 0.4% (n = 270,000). Potency, µM (doses to about 46.1 µM); calls by dose curve; further: actives are rising curves; nearly all actives have a fitted effect of over 50% in size
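OD600 was taken as the measure of yeast growth restored by compound in an NS1-expressing S. cerevisiae strain. Cells had been washed out of glucose medium and diluted 1:100 into galactose -URA medium, pH 6.0.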
Numbers stand for hits; n = inactive; u = inconclusive; x = no result given. A selection: hits, their analogues and other compounds. The true share with any hit is near 21%. Unless noted, the call rests on the fitted dose curve; in most records, active means well fitted inhibition curve with a large enough effect; inconclusive means small, poorly fitted or top-dose-only effect, or another doubt; inactive means no such curve, though single readings can be large or run the other way.

SMILES | Cycloheximide cs | Pf growth 96h | SARS PLpro yeast | Shiga toxin inh | Pf growth 48h | NS1 function inh
O=C(Nc1ccc(F)cc1)N1CCN(C/C=C/c2ccccc2)CC1 | n | n | n | n | u | n
CCN(c1ccccc1)c1nc2ccsc2c(=O)s1 | 23 | n | n | n | n | n
COc1ccc(-c2c(C)nn3c(N)c(-c4ccccc4)cnc23)cc1OC | 17.8 | n | n | n | u | n
COc1ccc([C@H]2CC(=O)C=C(c3ccccc3OC)C2)cc1OC | x | n | n | x | u | x
CCOc1ccc(CN(C)C(=O)[C@H](Cc2ccccc2)NC(=O)OCc2ccccc2)cc1OC | n | u | n | n | u | n
Cc1nn(C)c(C(=O)Nc2ccn(Cc3c(F)c(F)cc(F)c3F)n2)c1[N+](=O)[O-] | n | x | n | n | n | n
CCOc1ccc(NC(=O)Cc2ccc(S(=O)(=O)N3CCCCC3)cc2)cc1OCC | x | x | n | x | x | x
Cc1ccc(-c2nc(N=Nc3ccc(O)cc3)n[nH]2)cc1 | 49 | n | n | 105 | n | n
Cc1ccc(CCNS(=O)(=O)c2ccc3c(c2)NC(=O)CCS3)cc1 | n | 13µM | n | n | n | n
O=C(Nc1ccc2ncccc2c1)c1cc(Cl)ccc1Cl | 44.8 | n | n | n | u | x
Cc1cccc(/C(N)=N/OC(=O)CCCc2ccccc2)c1 | 57 | n | n | 66 | n | n
CCOC(=O)c1c(-c2ccccc2)csc1NC(=O)CSc1nnnn1C | n | x | n | n | 4.7µM | n
Cc1ccccc1-n1c(C)cc(/C=N/NC(=O)c2ccncc2)c1C | 36 | u | n | 68 | u | n
Clc1ccc(CNC2CCN(Cc3ccccc3)CC2)cc1 | n | u | n | x | 4.1µM | n
CCCC(C(=O)NC(C)(C)C)N(C(=O)c1snc(C(N)=O)c1N)c1ccc2c(c1)OCCO2 (stereo unspecified) | 56 | u | n | 114 | n | x
Cc1n[nH]c(=S)n(/N=C/c2cccs2)c1=O | n | u | n | n | 0.93µM | n
O=C1CCN(CCc2ccccc2)CCN1[C@H](COc1ccccc1)Cc1ccccc1 | n | 3.29µM | n | n | u | n
CC(=O)Nc1cccc(NS(=O)(=O)Cc2ccc(Cl)cc2)c1 | n | 15µM | n | n | n | n
CCOc1cc(C(=O)N2CCC3(CC2)NCCc2[nH]cnc23)cc(OCC)c1OCC | n | n | n | n | n | n
Cc1cccc(NC(=S)NC2CCCC2)n1 | n | n | n | n | n | n
CC(C)(C)NC(=O)Nc1ccc2nccnc2c1 | 29 | n | n | 88 | n | n
Cc1ccc(OCC(=O)NNC(=O)CCc2ccccc2)c(Br)c1 | n | n | n | n | n | n
COC(=O)/C=C1/SC(=NC(=O)c2ccc(F)cc2)NC1=O | n | n | n | n | n | n
C[C@H]1COC(=O)[C@@H](Cc2ccc(F)cc2)C/C=C\C[C@@H](CC(=O)N[C@@H](CO)Cc2ccccc2)C(=O)N1 | x | x | n | x | x | x
Cc1nc(-c2ccccc2Cl)sc1C(=O)/C=C/N(C)C | 24 | n | n | n | n | n
SMILES | Cycloheximide cs | Pf growth 96h | SARS PLpro yeast | Shiga toxin inh | Pf growth 48h | NS1 function inh
COc1ccc(-c2cc(-c3c(O)c(OC)c4occc4c3OC)[nH]n2)cc1 | 20.7 | x | n | 78.8 | x | n
CC(C)C[C@H](NC(=O)c1nc[nH]c1C(=O)N[C@@H](CC(C)C)C(=O)OC(C)(C)C)C(=O)OCc1ccccc1 | n | u | n | n | u | n
Oc1ccc(/C=C/c2cc(O)cc(O)c2)cc1 | 26 | n | n | 20 | n | n
CC(=O)Nc1ccc(C23CC4CC(CC(C4)C2)C3)cc1 | n | n | n | n | n | n
CCn1c(CC(=O)Nc2cccc(OC)c2)nnc1SCC(=O)Nc1nccs1 | n | n | n | n | n | n
Cc1ccc(/C=C/C(=O)c2ccc(O)cc2)cc1 | 28 | n | n | 49 | n | n
CCOc1ccc(C(=O)c2ccncc2)cc1 | n | x | n | n | n | n
Cc1oc(C)c(C(=O)Nc2ccccc2)c1C | n | x | x | n | x | x
